Among the data in PubChem BioAssay (NCATS) are Potency, max response and outcome values, retold here.

“And” between values parts separate entries of the source, which are not always exact repeats. Equal values may be shown once. Values without a mark were called inactive. Results filed as inconclusive are left out. A call without a number means that no potency is given here. The source made the active and inactive calls. Unless noted, the call rests on the fitted dose curve; in most records, active means well fitted curve in the direction sought with a large enough effect; inconclusive means small, poorly fitted or top-dose-only effect, or another doubt; inactive means no such curve, though single readings can be large; an effect the other way counts as inactive or inconclusive.

Sequence of Hexokinase-4 (Homo sapiens) + Glucokinase regulatory protein (Homo sapiens) (P35557 whole entry, looked up): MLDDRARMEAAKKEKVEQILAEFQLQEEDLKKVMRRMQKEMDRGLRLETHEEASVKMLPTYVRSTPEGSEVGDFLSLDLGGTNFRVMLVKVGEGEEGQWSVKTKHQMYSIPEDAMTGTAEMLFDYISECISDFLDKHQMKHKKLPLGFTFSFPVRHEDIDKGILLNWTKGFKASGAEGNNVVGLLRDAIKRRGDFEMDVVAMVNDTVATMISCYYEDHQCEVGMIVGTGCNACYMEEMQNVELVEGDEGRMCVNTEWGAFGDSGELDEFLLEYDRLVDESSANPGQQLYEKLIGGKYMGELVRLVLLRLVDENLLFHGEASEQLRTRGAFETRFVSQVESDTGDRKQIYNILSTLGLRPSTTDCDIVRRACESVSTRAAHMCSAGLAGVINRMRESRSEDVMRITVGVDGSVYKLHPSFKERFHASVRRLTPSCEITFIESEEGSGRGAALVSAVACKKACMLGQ
Sequence of Hexokinase-4 (Homo sapiens) + Glucokinase regulatory protein (Homo sapiens) (Q14397 whole entry, looked up): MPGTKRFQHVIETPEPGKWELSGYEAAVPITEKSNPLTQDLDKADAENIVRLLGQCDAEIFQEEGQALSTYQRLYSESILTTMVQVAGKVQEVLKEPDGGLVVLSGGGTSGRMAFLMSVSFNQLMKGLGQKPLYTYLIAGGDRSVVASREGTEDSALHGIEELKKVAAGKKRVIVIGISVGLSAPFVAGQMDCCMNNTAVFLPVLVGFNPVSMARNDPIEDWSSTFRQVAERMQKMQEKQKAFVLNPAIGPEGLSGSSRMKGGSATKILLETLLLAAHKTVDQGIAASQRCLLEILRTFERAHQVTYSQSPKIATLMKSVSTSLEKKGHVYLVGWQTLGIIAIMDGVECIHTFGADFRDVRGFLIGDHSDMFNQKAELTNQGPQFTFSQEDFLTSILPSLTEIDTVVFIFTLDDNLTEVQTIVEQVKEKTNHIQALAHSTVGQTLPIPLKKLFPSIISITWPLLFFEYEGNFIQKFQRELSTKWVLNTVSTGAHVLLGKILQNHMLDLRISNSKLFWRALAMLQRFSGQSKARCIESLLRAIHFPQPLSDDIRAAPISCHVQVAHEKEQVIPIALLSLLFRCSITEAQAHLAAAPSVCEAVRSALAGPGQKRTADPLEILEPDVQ

Tested on in one assay: not listed separately
Description: qHTS for Activators of Parkin Expression: LOPAC Validation Assay (NLuc Reporter) (AID 720572). The conditions noted are these: Parkin promoter NanoLuc reporter cells, luminescence; series mostly up to 46.1 µM. The method in brief:
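Neuronal line stably carrying a FLuc/NLuc coincidence reporter under the Parkin promoter, seeded 24 h, then dosed in 7-point series for 24 h at 37 C. NLuc luminescence read after FLuc; normalized to DMSO and positive control (100%).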
For orientation: In qHTS, concentration-response curves come from the screen itself.
As to `CNC(=O)[C@H]1O[C@@H](n2cnc3c(NCc4ccc(N)cc4)ncnc32)[C@H](O)[C@@H]1O`, the Potency result was “inactive”.

As to `CSc1nc(N)c2ncn([C@@H]3O[C@H](COP(=O)(O)OP(=O)(O)OP(=O)(O)O)[C@@H](O)[C@H]3O)c2n1`, the Potency result is “inactive”.

On to `CN1C2CCC1CC(OC(=O)C(O)c1ccccc1)C2` (configuration not stated), for which the Potency entry is “inactive”.

In the case of `CN1CCC[C@H]1c1cccnc1`, the Potency entry was “inactive”.

With `CCN(CC)c1ncnc2c1ncn2[C@@H]1O[C@H](COP(=O)(O)OP(=O)(O)C(Br)(Br)P(=O)(O)O)[C@@H](O)[C@H]1O`, the Potency entry was “inactive”.

For the compound `COc1ccccc1N1CCN(CCCCNS(=O)(=O)c2cccc3c(N(C)C)cccc23)CC1`, the Potency entry is “inactive”.

As to `Nc1nc(Cl)nc2c1ncn2[C@@H]1O[C@H](COP(=O)(O)OP(=O)(O)OP(=O)(O)O)[C@@H](O)[C@H]1O`, the Potency result was “inactive”.

Turning to `CN1CCc2cccc3c2C1Cc1ccc(O)c(O)c1-3` (configuration not stated), the Potency entry was “inactive”.

For the compound `CCCCCCCCCCCCCCCC(=O)NCC(COP(=O)([O-])OCC[N+](C)(C)C)OCC` (configuration not stated), the Potency result was “inactive”.

In the case of `NC(CCCP(=O)(O)O)C(=O)O` (configuration not stated), the Potency result was “inactive”.

In the case of `C=C[C@@H]1CN2CC[C@@H]1C[C@H]2[C@H](O)c1ccnc2ccc(OC)cc12`, the Potency result is “inactive”.

Tested on in another assay: not listed separately
In words: qHTS for Activators of Parkin Expression: LOPAC Validation Assay (FLuc Reporter) (AID 720573). As to conditions: Cell line, PRKN promoter firefly luciferase reporter; series mostly up to 46.1 µM. In a few lines: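 Neuronal cell line stably carrying FLuc/NLuc coincidence reporter under Parkin promoter; cells plated 24 h, then compounds added in 7-point dose response for 24 h at 37 C. FLuc luminescence read; normalized to DMSO and positive control (100%).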
Turning to `CNC(=O)[C@H]1O[C@@H](n2cnc3c(NCc4ccc(N)cc4)ncnc32)[C@H](O)[C@@H]1O`, the Potency result was “inactive”.

For `CSc1nc(N)c2ncn([C@@H]3O[C@H](COP(=O)(O)OP(=O)(O)OP(=O)(O)O)[C@@H](O)[C@H]3O)c2n1`, the Potency result was “inactive”.

As for `CN1C2CCC1CC(OC(=O)C(O)c1ccccc1)C2` (configuration not stated), the Potency result was “inactive”.

Take `CN1CCC[C@H]1c1cccnc1`: the Potency result was “inactive”.

For `CCN(CC)c1ncnc2c1ncn2[C@@H]1O[C@H](COP(=O)(O)OP(=O)(O)C(Br)(Br)P(=O)(O)O)[C@@H](O)[C@H]1O`, the Potency entry was “inactive”.

On to `COc1ccccc1N1CCN(CCCCNS(=O)(=O)c2cccc3c(N(C)C)cccc23)CC1`, for which the Potency result was “inactive”.

On to `Nc1nc(Cl)nc2c1ncn2[C@@H]1O[C@H](COP(=O)(O)OP(=O)(O)OP(=O)(O)O)[C@@H](O)[C@H]1O`, for which the Potency result is “inactive”.

With `CN1CCc2cccc3c2C1Cc1ccc(O)c(O)c1-3` (configuration not stated), the Potency result was “inactive”.

As for `CCCCCCCCCCCCCCCC(=O)NCC(COP(=O)([O-])OCC[N+](C)(C)C)OCC` (configuration not stated), the Potency result is “inactive”.

In the case of `NC(CCCP(=O)(O)O)C(=O)O` (configuration not stated), the Potency entry was “inactive”.

With `C=C[C@@H]1CN2CC[C@@H]1C[C@H]2[C@H](O)c1ccnc2ccc(OC)cc12`, the Potency result was “inactive”.

Tested on in a further assay: not listed separately
In words: qHTS assay for small molecule agonists of the antioxidant response element (ARE) signaling pathway measured by Nrf2-dependant transcriptional activity (AID 720636; active means well fitted curve in the direction sought with a large enough effect in the repeat runs; an effect the other way counts as inactive or inconclusive). The conditions noted are these: ARE-luc HepG2, Nrf2 luciferase reporter, 16 h; series mostly up to 92.4 µM. In a few lines: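 Nrf2-dependent transcription read as ONE-Glo luciferase signal from ARE-luc HepG2 reporter cells after 16 hr compound treatment at 37 C, 5% CO2, in assay medium with 1% dialyzed FBS.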
For the compound `O=C(O)/C=C\C(=O)O`, the Potency result was “inactive”.

For `CCCCCCCCCCCCCCCC(=O)OC(C)C`, the Potency entry was “inactive”.

On to `Nc1cc(-c2ccncc2)c[nH]c1=O`, for which the Potency entry is “inactive”.

Take `CC(C)OC(=O)c1cc(C(=O)OC(C)C)cc([N+](=O)[O-])c1`: the Potency result was “inactive”.

On to `CN1CCC[C@H]1c1cccnc1`, for which the Potency result was “inactive”.

`S=c1[nH]c2ccccc2s1`: the Potency entry was “inactive”.

Regarding `O=C(O)c1ccccc1Nc1cccc(C(F)(F)F)c1`, the Potency entry was “inactive”.

For the compound `O=C(OCc1ccccc1)c1ccccc1`, the Potency result is “inactive”.

On to `C=CCCCCCCCCC(=O)O`, for which the Potency entry is “inactive”.

Tested on in another assay: not listed separately
Description: qHTS assay for small molecule antagonists of the retinoid-related orphan receptor gamma (ROR-gamma) signaling pathway - cell viability counter screen (AID 720652; active means well fitted curve in the direction sought with a large enough effect in the repeat runs; an effect the other way counts as inactive or inconclusive;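 further: CHO reporter cells with doxycycline-induced ROR-gamma expression; compound exposure lasted 16 hr before ATP read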). As to conditions: RORgamma reporter cell line viability counter screen; series mostly up to 92.2 µM. The method in brief:
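Cytotoxicity is quantified via intracellular ATP (CellTiter-Glo luminescence) in doxycycline-induced CHO ROR response element-luciferase reporter cells treated with compound for 16 hr at 37 C, 5% CO2.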
Turning to `O=C(O)/C=C\C(=O)O`, the Potency result was “inactive”.

On to `Nc1ccc(O)c([N+](=O)[O-])c1`, for which the Potency entry is “inactive”.

In the case of `CN1CCC[C@H]1c1cccnc1`, the Potency result was “inactive”.

Consider `S=c1[nH]c2ccccc2s1`, for which the Potency result is “inactive”.

Turning to `Nc1ccc([N+](=O)[O-])cc1O`, the Potency entry was “inactive”.

Tested on in another assay: not listed separately
Description: qHTS assay for small molecule agonists of the antioxidant response element (ARE) signaling pathway measured by Nrf2-dependant transcriptional activity - cell viability counter screen (AID 720653; active means well fitted curve in the direction sought with a large enough effect in the repeat runs; an effect the other way counts as inactive or inconclusive). The conditions noted are these: ARE-bla HepG2 viability, CellTiter-Glo ATP luminescence, 16 h; max response: active compounds read low. The method in brief: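 ARE-bla HepG2 cells (2,000/well) rested 5 hrs at 37C/5% CO2, then exposed to compounds in DMSO for 16 hrs. Viability was read in the same wells as intracellular ATP by luminescence, 30 min at room temperature after reagent addition.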
Turning to `O=C(O)/C=C\C(=O)O`, the max response was -4.39%.

`CCCCCCCCCCCCCCCC(=O)OC(C)C`: the max response was -10.7%.

On to `Nc1cc(-c2ccncc2)c[nH]c1=O`, for which the max response was -1.18%.

As to `CC(C)OC(=O)c1cc(C(=O)OC(C)C)cc([N+](=O)[O-])c1`, the max response was -4.4%.

For the compound `Nc1ccc(O)c([N+](=O)[O-])c1`, the max response is -1.19% and -1.35%.

`CN1CCC[C@H]1c1cccnc1`: the max response was -4.29% and -4.16%.

Consider `S=c1[nH]c2ccccc2s1`, for which the max response is -14.2% and -2.08%.

Turning to `O=C(O)c1ccccc1Nc1cccc(C(F)(F)F)c1`, the max response is 0.398%.

As for `O=C(OCc1ccccc1)c1ccccc1`, the max response was -0.23%.

Consider `Nc1ccc([N+](=O)[O-])cc1O`, for which the max response was -6.11% and -12.4%.

As to `C=CCCCCCCCCC(=O)O`, the max response was 1.06%.

The next assay deals with Hexokinase-4 (Homo sapiens) + Glucokinase regulatory protein (Homo sapiens) (UniProt P35557+Q14397). Description: qHTS assay for inhibitors of recombinant human GCK-GKRP interaction: Diaphorase-coupled assay (AID 743205). As to conditions: G6PDH/diaphorase resorufin fluorescence; series mostly up to 57.5 µM. In a few lines:
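GST-GCK (10 nM) with FLAG-GKRP (10 nM), 5 mM glucose and 0.4 mM ATP in pH 7.6 Hepes; compounds preincubated 20 min with substrate. G6PDH/diaphorase coupling converts resazurin to resorufin, read kinetically (ex 525/em 590 nm) for 30 min.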
Take `CNC(=O)[C@H]1O[C@@H](n2cnc3c(NCc4ccc(N)cc4)ncnc32)[C@H](O)[C@@H]1O`: the result was inactive.

Regarding `CSc1nc(N)c2ncn([C@@H]3O[C@H](COP(=O)(O)OP(=O)(O)OP(=O)(O)O)[C@@H](O)[C@H]3O)c2n1`, the outcome was inactive.

`CN1C2CCC1CC(OC(=O)C(O)c1ccccc1)C2` (configuration not stated): the result was inactive.

`CCN(CC)c1ncnc2c1ncn2[C@@H]1O[C@H](COP(=O)(O)OP(=O)(O)C(Br)(Br)P(=O)(O)O)[C@@H](O)[C@H]1O`: the outcome was inactive.

`COc1ccccc1N1CCN(CCCCNS(=O)(=O)c2cccc3c(N(C)C)cccc23)CC1`: the outcome was inactive.

Regarding `Nc1nc(Cl)nc2c1ncn2[C@@H]1O[C@H](COP(=O)(O)OP(=O)(O)OP(=O)(O)O)[C@@H](O)[C@H]1O`, the outcome was inactive.

Take `CN1CCc2cccc3c2C1Cc1ccc(O)c(O)c1-3` (configuration not stated): the result was inactive.

`CCCCCCCCCCCCCCCC(=O)NCC(COP(=O)([O-])OCC[N+](C)(C)C)OCC` (configuration not stated): the outcome was inactive.

`NC(CCCP(=O)(O)O)C(=O)O` (configuration not stated): the outcome was inactive.

On to `C=C[C@@H]1CN2CC[C@@H]1C[C@H]2[C@H](O)c1ccnc2ccc(OC)cc12`, for which the outcome was inactive.
